Some test systems named below: T-47D breast; BT-549 breast; MDA-MB-435 melanoma; SW-620 colon; MCF7 breast; HCT-116 colon; HCC-2998 colon; KM12 colon.
What all share (assay): NCI-60 one-dose screen, 48 h (100 = growth as untreated, 0 = no growth, -100 = all killed)
What all share (details): 10 µM unless noted

About 83,000 compounds went through this panel and 20% of them were active in at least one assay; those are over-represented in the sample as a whole.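 The test compound was applied at a single concentration to cells in 96-well plates for 48 hours, and percent growth was recorded.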 A number with no mark means an inactive call. Active and inactive are the calls of the source. Rule for the calls: active = growth percent below 10; inactive = the rest.

In the case of `Fc1cccc(CNc2c3ccccc3nc3ccccc23)c1F`, the growth is 68.3% in the assay with T-47D breast; 90.6% in the assay on BT-549 breast; 87.3% with MDA-MB-435 melanoma; 41.4% with SW-620 colon; 29.8% in the assay with MCF7 breast; 17.5% with HCT-116 colon. For the same compound, the growth in the assay with HCC-2998 colon is 58.4%; in the assay on KM12 colon it was 87%.
In the case of `c1ccc(CNc2c3ccccc3nc3ccccc23)cc1`, the growth with T-47D breast was 37.7%; in the assay on BT-549 breast, 72.8%; in the assay with MDA-MB-435 melanoma, 42.8%; in the assay on SW-620 colon, 24.5%; in the assay with MCF7 breast it was 12%; with HCT-116 colon, 8.4% (active). Moreover, the growth in the assay on HCC-2998 colon was 38.2%; in the assay with KM12 colon it was 30.5%.
Take `Clc1ccc(Sc2cnc(-c3ccccc3)o2)cc1`: the growth in the assay with T-47D breast is 84.6%; with BT-549 breast it was 96.6%; in the assay with MDA-MB-435 melanoma, 101%; in the assay with SW-620 colon it was 105%; in the assay with MCF7 breast it was 96.1%; in the assay with HCT-116 colon it was 104%. In addition, the growth was 99.2% with HCC-2998 colon and 102% in the assay with KM12 colon.
As to `CCc1ccc(Oc2cn[nH]c2-c2ccc(OCCc3ccc(F)cc3)cc2O)cc1`, the growth in the assay on T-47D breast is 34.5%; in the assay with BT-549 breast, 107%; with MDA-MB-435 melanoma, 91.6%; in the assay on SW-620 colon, 94.1%; in the assay on MCF7 breast, 85.3%; with HCT-116 colon it was 71.9%. Also, the growth with HCC-2998 colon was 98.5%; with KM12 colon, 84.8%.
`Fc1ccc2[nH]cc(-c3nonc3-c3c[nH]c4ccc(Br)cc34)c2c1`: the growth is 3.33% (active) in the assay on T-47D breast; 55.5% with BT-549 breast; 47.5% in the assay with MDA-MB-435 melanoma; 28.5% in the assay on SW-620 colon; 12.6% with MCF7 breast; 20.2% in the assay with HCT-116 colon. Further, the results for the growth in the assay on HCC-2998 colon and in the assay on KM12 colon were 2.9% (active) and 7.15% (active), respectively.
On to `CC(C)CCC[C@@H](C)[C@H]1CC[C@H]2[C@@H]3CC=C4C[C@@H](C(C(=O)O)C(=O)O)CC[C@]4(C)[C@H]3CC[C@]12C`, for which the growth with T-47D breast was -13.8% (active); with BT-549 breast it was -22.6% (active); with MDA-MB-435 melanoma, -55.6% (active); in the assay on SW-620 colon, -39.7% (active); in the assay with MCF7 breast, 1.84% (active); in the assay with HCT-116 colon it was -61.3% (active). For the same compound, the growth with HCC-2998 colon was -47.5% (active); in the assay with KM12 colon, -74.4% (active).
Regarding `CCNc1cc(-c2cccc(OC(F)(F)F)c2)nc2ccc(N3CCCC3)cc12`, the growth in the assay with T-47D breast is -24.6% (active); in the assay on BT-549 breast, 75.2%; in the assay with MDA-MB-435 melanoma it was 2.21% (active); with SW-620 colon, 4.43% (active); in the assay on MCF7 breast, 3.29% (active); with HCT-116 colon it was -15.9% (active). Besides, the growth with HCC-2998 colon is 6.29% (active); with KM12 colon, 4.19% (active).
In the case of `O=C(Nc1ccc(-c2nc(N3CCOCC3)c3cccn3n2)cc1)Nc1cccnc1`, the growth was -24.8% (active) in the assay with T-47D breast; -10.2% (active) with BT-549 breast; 3.87% (active) in the assay with MDA-MB-435 melanoma; 8.71% (active) in the assay on SW-620 colon; 4.54% (active) with MCF7 breast; 4.12% (active) with HCT-116 colon. In addition, the growth in the assay with HCC-2998 colon was 12.9%; in the assay with KM12 colon, 9.01% (active).
For `OCCCC1CCN(C(Cc2ccccc2)c2ccccc2)CC1` (stereo not given), the growth is 56.9% with T-47D breast; 79.8% with BT-549 breast; 96.4% in the assay on MDA-MB-435 melanoma; 107% in the assay with SW-620 colon; 94.6% in the assay on MCF7 breast; 83.9% with HCT-116 colon. Also, the growth was 94.4% with HCC-2998 colon and 94.7% with KM12 colon.
As for `CNC(=O)c1c(NC(=O)c2ccc(C(F)(F)F)cc2)sc2c1CCC(=O)C2`, the growth was -15.2% (active) with T-47D breast; -14.1% (active) with BT-549 breast; 0.84% (active) in the assay with MDA-MB-435 melanoma; -55.8% (active) in the assay with SW-620 colon; 0.392% (active) with MCF7 breast; -46.4% (active) in the assay on HCT-116 colon. Besides, the results for the growth in the assay with HCC-2998 colon and in the assay on KM12 colon were -39.3% (active) and -36.4% (active), respectively.
As for `CC(C)=CCC[C@](C)(O)[C@H]1CC[C@]2(C)[C@@H]1CC[C@@H]1[C@@]3(C)Cc4nccnc4C(C)(C)[C@@H]3CC[C@]12C`, the growth in the assay with T-47D breast is 51.5%; in the assay with BT-549 breast, 74.8%; with MDA-MB-435 melanoma, 64.6%; in the assay with SW-620 colon, 71.1%; in the assay on MCF7 breast it was -59.3% (active); in the assay with HCT-116 colon, 46.9%. In addition, the results for the growth in the assay with HCC-2998 colon and with KM12 colon were 79.4% and 75%, respectively.
Take `N#Cc1c(-c2ccc(Cl)cc2)nc(SCC(=O)NC2=NN=C(c3ccccc3)CS2)[nH]c1=O`: the growth was 41.4% in the assay with T-47D breast; 91.3% in the assay with BT-549 breast; 29.5% in the assay with MDA-MB-435 melanoma; 91.6% in the assay on SW-620 colon; 47.8% in the assay on MCF7 breast; 80.6% in the assay with HCT-116 colon. Also, the growth in the assay on HCC-2998 colon was 89.6%; in the assay on KM12 colon it was 83.8%.
On to `CC(C)(C)c1cc(-c2nc3ccc(N4CCN(S(C)(=O)=O)CC4)cc3[nH]2)cc(C(C)(C)C)c1O`, for which the growth in the assay on T-47D breast was 76.6%; with BT-549 breast, 102%; with MDA-MB-435 melanoma, 94%; with SW-620 colon, 97.2%; with MCF7 breast, 76.4%; in the assay on HCT-116 colon, 81.7%. Also, the growth is 103% in the assay on HCC-2998 colon and 27.6% with KM12 colon.
In the case of `Cc1ccc(-c2cc(-c3ccc(Cl)cc3)nc(NC(=O)c3cccnc3)n2)cc1`, the growth in the assay on T-47D breast was 96.3%; in the assay on BT-549 breast, 117%; in the assay on MDA-MB-435 melanoma, 99.8%; in the assay on SW-620 colon, 102%; in the assay on MCF7 breast, 86.3%; in the assay on HCT-116 colon, 98.9%. The growth was 115% with HCC-2998 colon and 99.8% in the assay with KM12 colon.
Consider `Cn1cc(-c2nonc2-c2c[nH]c3ccc(Br)cc23)c2cc(Br)ccc21`, for which the growth was 24.4% in the assay with T-47D breast; 76.8% with BT-549 breast; 40.3% in the assay on MDA-MB-435 melanoma; 55.9% with SW-620 colon; 26.1% in the assay with MCF7 breast; 22.7% with HCT-116 colon. Also, the growth with HCC-2998 colon is 39.8%; in the assay on KM12 colon it was 22.8%.

The record behind these values is PubChem BioAssay (NCI).
